Experimental findings from PubChem BioAssay (NCI) are described below.

Among the test systems are NCI-H23 lung; NCI-H226 lung; NCI-H322M lung; HOP-62 NSCLC; NCI-H460 lung; HOP-92 NSCLC; A549/ATCC NSCLC; 786-0 renal; COLO 205 colon; DU-145 prostate; K-562 leukemia; MALME-3M melanoma; MDA-MB-231 breast; RXF 393 renal; SF-268 CNS; SF-295 CNS; SF-539 CNS; UACC-257 melanoma; M14 melanoma; NCI-H522 lung.
Holding throughout (test): NCI-60 one-dose screen, 48 h (100 = growth as untreated, 0 = no growth, -100 = all killed)
Common to all, as to conditions: 10 µM unless noted

The panel holds about 83,000 compounds, 20% with a hit somewhere; the sample as a whole holds those more often.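 Step 1: grow cells in 96-well plates. Step 2: add test compound at a single concentration. Step 3: incubate 48 h. Step 4: record percent growth.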 Unmarked numbers belong to inactive results. Active and inactive are the calls of the source. How the source made its calls: active means growth percent below 10; inactive means the rest.

In the case of `O=C(/C=C/c1sc(Cl)nc1Cl)c1ccc(F)cc1`, the growth is 94% in the assay with NCI-H23 lung; 96.4% with NCI-H226 lung; 100% in the assay with NCI-H322M lung; 95.6% in the assay on HOP-62 NSCLC; 102% in the assay on NCI-H460 lung; 96.9% in the assay with HOP-92 NSCLC. Moreover, the growth in the assay on A549/ATCC NSCLC is 98.4%; in the assay on 786-0 renal, 95.8%; in the assay on COLO 205 colon it was 75.6%; with DU-145 prostate, 92%; with K-562 leukemia, 10%; in the assay on MALME-3M melanoma, 79.3%. Besides, the growth was 81.5% in the assay on MDA-MB-231 breast; 93.3% with RXF 393 renal; 92.8% with SF-268 CNS; 95.7% in the assay on SF-295 CNS; 66.8% in the assay on SF-539 CNS; 95.9% with UACC-257 melanoma. In the assay on M14 melanoma, the growth was 78.4%.
Consider `COc1cc(C2CC(c3ccc(N(C)C)cc3)=NN2C(C)=O)cc(OC)c1OC` (centres undefined), for which the growth is 31.2% in the assay with NCI-H23 lung; 79.6% in the assay with NCI-H226 lung; 44.2% in the assay with NCI-H322M lung; 47.8% in the assay on HOP-62 NSCLC; 10.8% in the assay on NCI-H460 lung; 60.7% in the assay on HOP-92 NSCLC. The growth with A549/ATCC NSCLC is 51.2%; in the assay with 786-0 renal it was 24.1%; in the assay on COLO 205 colon it was 19.2%; in the assay with DU-145 prostate, 2.14% (active); in the assay on K-562 leukemia, 17.6%; in the assay with MALME-3M melanoma, 37.9%. Also, the growth in the assay on MDA-MB-231 breast was 56.3%; in the assay with RXF 393 renal it was -17.7% (active); in the assay on SF-268 CNS, 35%; in the assay on SF-295 CNS it was 12.1%; in the assay with SF-539 CNS, -21.4% (active); in the assay with UACC-257 melanoma it was 56.5%. Moreover, the growth in the assay on M14 melanoma is 19.4%.
As for `CCc1ccc(Oc2c(-c3ccc(OCc4ccc(Cl)cc4)cc3O)n[nH]c2C(F)(F)F)cc1`, the growth in the assay with NCI-H23 lung is 3.59% (active); in the assay with NCI-H226 lung it was 24.8%; with NCI-H322M lung, 35.3%; in the assay on HOP-62 NSCLC, 57.5%; with NCI-H460 lung, 3.21% (active); in the assay with HOP-92 NSCLC, -17.2% (active). Also, the growth in the assay on A549/ATCC NSCLC was 33.5%; in the assay on 786-0 renal, 64.4%; with COLO 205 colon, 95.7%; in the assay with DU-145 prostate it was 15%; in the assay on K-562 leukemia, 3.36% (active); in the assay with MALME-3M melanoma, -28.3% (active). Moreover, the growth in the assay with MDA-MB-231 breast is 27.6%; with RXF 393 renal it was 65%; in the assay with SF-268 CNS, 30%; with SF-295 CNS, 88.1%; with SF-539 CNS, 56.6%; with UACC-257 melanoma, 6.85% (active). Besides, the growth with M14 melanoma is 30.5%.
Turning to `COc1ccc2c(c1)C(C)Cc1c(ncnc1-n1c(C)nc3ccccc31)N2C` (centres undefined), the growth is 30.2% in the assay on NCI-H23 lung; 63.7% with NCI-H226 lung; 39.5% in the assay with NCI-H322M lung; 33.6% with HOP-62 NSCLC; 7.77% (active) with NCI-H460 lung; -4.69% (active) with HOP-92 NSCLC. The growth is 20.9% in the assay with NCI-H522 lung; 35.2% in the assay with A549/ATCC NSCLC; 29.2% with 786-0 renal; 24.2% with DU-145 prostate; 11% in the assay on K-562 leukemia; 58.1% in the assay on MALME-3M melanoma. In addition, the growth in the assay on RXF 393 renal is 14.2%; in the assay with SF-268 CNS, 42.5%; with SF-295 CNS, 6.04% (active); in the assay with SF-539 CNS, 5.97% (active); with UACC-257 melanoma, 68.3%; with M14 melanoma, 14.5%.
Take `O=C(CCN1C(=O)/C(=C/c2ccc(O)cc2)SC1=S)Nc1ccccc1`: the growth is 91.9% in the assay on NCI-H23 lung; 90.9% with NCI-H226 lung; 95% in the assay on NCI-H322M lung; 85.9% with HOP-62 NSCLC; 106% with NCI-H460 lung; 89.6% in the assay with HOP-92 NSCLC. Further, the growth is 80.1% in the assay with NCI-H522 lung; 93.3% in the assay with A549/ATCC NSCLC; 105% with 786-0 renal; 110% in the assay with DU-145 prostate; 81.8% in the assay with K-562 leukemia; 95.4% with MALME-3M melanoma. In addition, the growth was 91.1% in the assay on MDA-MB-231 breast; 103% in the assay on RXF 393 renal; 93.5% in the assay with SF-268 CNS; 91% in the assay with SF-295 CNS; 97.8% in the assay with SF-539 CNS; 104% in the assay on UACC-257 melanoma. Also, the growth with M14 melanoma is 97.4%.
Consider `COc1ccc(NC(=O)n2nc(/C=C\c3ccc(O)c(OC)c3)cc2/C=C\c2ccc(O)c(OC)c2)cc1`, for which the growth in the assay with NCI-H23 lung is 43.9%; with NCI-H226 lung, 87.2%; in the assay on NCI-H322M lung it was 58.1%; with HOP-62 NSCLC, 32.7%; in the assay with NCI-H460 lung, 14.2%; with HOP-92 NSCLC, 89.1%. For the same molecule, the growth was 27.3% in the assay on A549/ATCC NSCLC; 32.1% in the assay with 786-0 renal; 107% with COLO 205 colon; 27.2% with DU-145 prostate; 9.25% (active) in the assay with K-562 leukemia; 51.9% in the assay on MALME-3M melanoma. The growth in the assay with MDA-MB-231 breast is 36.5%; with RXF 393 renal, 23%; with SF-268 CNS, 41.8%; in the assay with SF-295 CNS, 51.6%; with SF-539 CNS, 6.72% (active); in the assay with UACC-257 melanoma, 75.2%. Besides, in the assay on M14 melanoma, the growth is 4.97% (active).
For `COC(=O)C(Cc1ccccc1)NC(=O)NC(=O)NC(=O)CI` (centres undefined), the growth was 63.2% in the assay with NCI-H23 lung; 82.9% in the assay with NCI-H226 lung; 108% in the assay on NCI-H322M lung; 102% in the assay on HOP-62 NSCLC; 92.3% in the assay on NCI-H460 lung; -26% (active) in the assay with HOP-92 NSCLC. In addition, the growth was 99.8% with A549/ATCC NSCLC; -3.88% (active) with 786-0 renal; 25.4% in the assay with COLO 205 colon; 91.2% with DU-145 prostate; -18.8% (active) in the assay with K-562 leukemia; -71% (active) with MALME-3M melanoma. Also, the growth was 63.9% in the assay with RXF 393 renal; 71.8% in the assay on SF-268 CNS; 103% with SF-295 CNS; 87.7% in the assay with SF-539 CNS; 103% in the assay with UACC-257 melanoma; 35.2% with M14 melanoma.
On to `O=C(CCCCCCSc1nc(-c2ccccc2)cc(-c2ccccc2)n1)NO`, for which the growth with NCI-H23 lung was 27.6%; with NCI-H226 lung it was 56%; in the assay with NCI-H322M lung, 45%; in the assay with HOP-62 NSCLC, 29.5%; in the assay on NCI-H460 lung it was 24.4%; in the assay with HOP-92 NSCLC, 7.75% (active). The growth was 27.4% in the assay on A549/ATCC NSCLC; 65% in the assay with 786-0 renal; 25.7% in the assay on COLO 205 colon; 36.3% with DU-145 prostate; 11.3% in the assay with K-562 leukemia; 14.3% in the assay with MALME-3M melanoma. The growth in the assay with MDA-MB-231 breast was 40.8%; in the assay on RXF 393 renal, 6.08% (active); in the assay on SF-268 CNS, 62.3%; in the assay on SF-295 CNS, 41.7%; with SF-539 CNS, 53.1%; in the assay on UACC-257 melanoma, 29%. Also, the growth in the assay on M14 melanoma was 31.7%.
Regarding `COc1ccc2c(c1)nc(NNC(=O)c1cnccn1)c1cccn12`, the growth in the assay on NCI-H23 lung was 33.4%; in the assay with NCI-H226 lung it was 39.3%; in the assay with NCI-H322M lung it was 28.5%; in the assay on HOP-62 NSCLC it was 28.6%; in the assay on NCI-H460 lung it was 7.94% (active); with HOP-92 NSCLC, 64.3%. Further, the growth was 24.6% in the assay on A549/ATCC NSCLC; 26.1% with 786-0 renal; 7.24% (active) in the assay on COLO 205 colon; 31.1% with DU-145 prostate; 13.9% in the assay with K-562 leukemia; 46.3% in the assay on MALME-3M melanoma. For the same molecule, the growth in the assay with MDA-MB-231 breast is 30.4%; in the assay with RXF 393 renal it was 48%; in the assay with SF-268 CNS it was 30.4%; with SF-295 CNS, 13.6%; with SF-539 CNS it was 23.5%; in the assay on UACC-257 melanoma, 25.7%. Moreover, the growth in the assay on M14 melanoma is 8.27% (active).
